Data taken from article PMC7862700, “An all-to-all approach to the identification of sequence-specific readers for epigenetic DNA modifications on cytosine”.

Experiments:
Test in all cases: DAPPL (digital affinity profiling via proximity ligation, sequencing); 10 mM Tris-HCl pH 7.5, 50 mM NaCl, 1 mM DTT, 4% glycerol, room temperature, 30 min; GST-TFs on glutathione beads, 16-mer random dsDNA library, 0.1% formaldehyde crosslink after washing; high values mean tight binding
FLI1 = biological target: T1, FLI1 (Homo sapiens, UniProt Q01543 1-452); settings: protein: recombinant; tags: N-terminal GST; dsDNA, one strand shown
T1 sequence: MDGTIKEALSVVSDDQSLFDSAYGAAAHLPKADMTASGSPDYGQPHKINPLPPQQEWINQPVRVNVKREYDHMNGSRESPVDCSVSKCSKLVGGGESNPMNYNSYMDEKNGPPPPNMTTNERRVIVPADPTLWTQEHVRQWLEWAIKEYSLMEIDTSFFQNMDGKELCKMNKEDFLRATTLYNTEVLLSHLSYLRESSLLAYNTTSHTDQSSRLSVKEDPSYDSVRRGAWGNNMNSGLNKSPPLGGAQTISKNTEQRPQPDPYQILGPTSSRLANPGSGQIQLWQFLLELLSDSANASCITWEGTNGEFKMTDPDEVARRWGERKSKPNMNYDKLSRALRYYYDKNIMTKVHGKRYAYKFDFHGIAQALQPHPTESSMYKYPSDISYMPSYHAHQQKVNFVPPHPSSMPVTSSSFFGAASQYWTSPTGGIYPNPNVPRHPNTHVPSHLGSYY
Summary of the method: (§1)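 The binding signal reported is, for every hexamer, its read frequency for a factor over its read frequency for the tag-only sample. Reads came from pools of yeast-expressed, GST-fused human transcription factors on glutathione beads, barcoded with DNA and mixed with that sample, which were incubated with 200 nmole of a random double-stranded 16-mer DNA library in Tris/NaCl/DTT/glycerol buffer at room temperature for 30 min. After washing, the pools were crosslinked with 0.1% formaldehyde, proximity-ligated with BsaI/T4 ligase for 1 h at 37 °C, PCR-amplified and sequenced on an Illumina NextSeq500.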

ELK1 = biological target: T2, ELK1 (Homo sapiens, UniProt P19419 1-428); settings: protein: recombinant; tags: N-terminal GST; dsDNA, one strand shown
T2 sequence: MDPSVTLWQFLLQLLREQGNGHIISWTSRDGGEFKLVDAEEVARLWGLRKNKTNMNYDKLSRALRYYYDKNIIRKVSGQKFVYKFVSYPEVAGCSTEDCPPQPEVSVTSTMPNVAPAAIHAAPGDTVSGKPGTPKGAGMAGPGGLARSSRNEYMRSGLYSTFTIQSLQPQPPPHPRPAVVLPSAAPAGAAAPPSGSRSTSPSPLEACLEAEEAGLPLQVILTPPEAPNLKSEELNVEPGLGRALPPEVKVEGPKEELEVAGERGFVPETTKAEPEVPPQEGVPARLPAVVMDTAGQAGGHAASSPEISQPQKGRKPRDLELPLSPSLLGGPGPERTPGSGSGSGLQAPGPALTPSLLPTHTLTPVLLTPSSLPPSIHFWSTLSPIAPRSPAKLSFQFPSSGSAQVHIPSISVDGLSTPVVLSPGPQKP
Summary of the method: as §1

GABPA = biological target: T3, GABPA (Homo sapiens, UniProt Q06546 1-454); settings: protein: recombinant; tags: N-terminal GST; dsDNA, one strand shown
T3 sequence: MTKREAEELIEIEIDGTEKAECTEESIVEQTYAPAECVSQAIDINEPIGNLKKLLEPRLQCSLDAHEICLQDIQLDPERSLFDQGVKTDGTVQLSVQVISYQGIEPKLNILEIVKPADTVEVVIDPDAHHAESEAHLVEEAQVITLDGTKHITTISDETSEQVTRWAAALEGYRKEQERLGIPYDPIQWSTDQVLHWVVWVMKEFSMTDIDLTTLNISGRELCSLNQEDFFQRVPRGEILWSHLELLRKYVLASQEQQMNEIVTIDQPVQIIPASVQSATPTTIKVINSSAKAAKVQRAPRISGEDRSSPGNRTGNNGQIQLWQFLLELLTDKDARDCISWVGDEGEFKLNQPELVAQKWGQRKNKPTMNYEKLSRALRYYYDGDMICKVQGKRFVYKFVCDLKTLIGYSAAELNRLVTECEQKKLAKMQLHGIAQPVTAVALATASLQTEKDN
Summary of the method: as §1

ERG = biological target: T4, ERG (Homo sapiens, UniProt P11308 1-479); settings: protein: recombinant; tags: N-terminal GST; dsDNA, one strand shown
T4 sequence: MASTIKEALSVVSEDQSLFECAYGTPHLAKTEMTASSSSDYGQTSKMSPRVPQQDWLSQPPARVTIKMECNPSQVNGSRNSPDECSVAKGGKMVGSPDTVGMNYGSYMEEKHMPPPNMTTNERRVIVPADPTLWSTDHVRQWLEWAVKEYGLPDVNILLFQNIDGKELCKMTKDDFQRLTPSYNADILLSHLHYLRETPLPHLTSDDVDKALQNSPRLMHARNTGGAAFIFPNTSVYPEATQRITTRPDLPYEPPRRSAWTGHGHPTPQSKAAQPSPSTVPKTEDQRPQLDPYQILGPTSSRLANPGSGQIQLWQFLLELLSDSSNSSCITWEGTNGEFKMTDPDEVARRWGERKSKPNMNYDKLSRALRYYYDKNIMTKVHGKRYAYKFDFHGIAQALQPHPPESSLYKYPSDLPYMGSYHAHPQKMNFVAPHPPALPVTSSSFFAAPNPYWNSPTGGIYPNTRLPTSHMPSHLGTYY
Summary of the method: as §1

ELF1 = ELF1 (Homo sapiens, UniProt P32519 1-619); settings: protein: recombinant; tags: N-terminal GST; dsDNA, one strand shown
Sequence of ELF1 (P32519 whole entry): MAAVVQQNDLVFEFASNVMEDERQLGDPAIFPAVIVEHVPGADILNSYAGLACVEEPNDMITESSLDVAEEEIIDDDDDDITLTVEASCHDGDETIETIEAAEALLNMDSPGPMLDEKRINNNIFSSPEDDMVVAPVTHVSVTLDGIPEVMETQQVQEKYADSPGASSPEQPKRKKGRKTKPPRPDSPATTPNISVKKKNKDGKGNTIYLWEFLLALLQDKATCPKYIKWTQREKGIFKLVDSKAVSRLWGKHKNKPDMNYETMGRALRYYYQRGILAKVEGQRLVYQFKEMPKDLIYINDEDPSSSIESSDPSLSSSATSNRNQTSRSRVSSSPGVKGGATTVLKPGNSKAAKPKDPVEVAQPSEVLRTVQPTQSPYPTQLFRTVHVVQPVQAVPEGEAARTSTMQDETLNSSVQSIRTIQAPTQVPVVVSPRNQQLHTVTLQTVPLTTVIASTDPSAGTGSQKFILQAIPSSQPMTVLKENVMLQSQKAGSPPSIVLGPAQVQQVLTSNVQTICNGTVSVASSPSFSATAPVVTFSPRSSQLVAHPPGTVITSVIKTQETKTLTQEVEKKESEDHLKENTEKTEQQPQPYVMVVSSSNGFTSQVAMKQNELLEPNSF
Summary of the method: as §1

EHF = biological target: T5, EHF (Homo sapiens, UniProt Q9NZC4 1-300); settings: protein: recombinant; tags: N-terminal GST; dsDNA, one strand shown
T5 sequence: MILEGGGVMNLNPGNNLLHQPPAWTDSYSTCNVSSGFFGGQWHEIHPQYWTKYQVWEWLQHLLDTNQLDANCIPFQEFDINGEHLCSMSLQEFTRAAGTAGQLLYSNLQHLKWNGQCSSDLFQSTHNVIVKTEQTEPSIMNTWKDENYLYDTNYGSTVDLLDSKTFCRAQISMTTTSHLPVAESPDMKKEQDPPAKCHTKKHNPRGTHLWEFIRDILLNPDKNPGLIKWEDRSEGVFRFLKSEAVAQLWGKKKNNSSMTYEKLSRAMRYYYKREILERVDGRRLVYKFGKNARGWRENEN
Summary of the method: as §1

SPI1 = SPI1 (Homo sapiens, UniProt P17947 1-270); settings: protein: recombinant; tags: N-terminal GST; dsDNA, one strand shown
Summary of the method: as §1

SPIB = SPIB (Homo sapiens, UniProt Q01892 1-262); settings: protein: recombinant; tags: N-terminal GST; dsDNA, one strand shown
Sequence of SPIB (Q01892 whole entry): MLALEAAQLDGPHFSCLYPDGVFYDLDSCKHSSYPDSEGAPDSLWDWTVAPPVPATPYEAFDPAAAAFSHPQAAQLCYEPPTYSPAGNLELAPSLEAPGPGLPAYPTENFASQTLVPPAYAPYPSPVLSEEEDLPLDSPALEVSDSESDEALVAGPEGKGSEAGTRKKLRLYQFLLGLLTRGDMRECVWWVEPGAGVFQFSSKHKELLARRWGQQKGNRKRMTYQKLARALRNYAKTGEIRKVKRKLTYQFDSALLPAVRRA
Summary of the method: as §1

ELK3 = biological target: T6, ELK3 (Homo sapiens, UniProt P41970 1-407); settings: protein: recombinant; tags: N-terminal GST; dsDNA, one strand shown
T6 sequence: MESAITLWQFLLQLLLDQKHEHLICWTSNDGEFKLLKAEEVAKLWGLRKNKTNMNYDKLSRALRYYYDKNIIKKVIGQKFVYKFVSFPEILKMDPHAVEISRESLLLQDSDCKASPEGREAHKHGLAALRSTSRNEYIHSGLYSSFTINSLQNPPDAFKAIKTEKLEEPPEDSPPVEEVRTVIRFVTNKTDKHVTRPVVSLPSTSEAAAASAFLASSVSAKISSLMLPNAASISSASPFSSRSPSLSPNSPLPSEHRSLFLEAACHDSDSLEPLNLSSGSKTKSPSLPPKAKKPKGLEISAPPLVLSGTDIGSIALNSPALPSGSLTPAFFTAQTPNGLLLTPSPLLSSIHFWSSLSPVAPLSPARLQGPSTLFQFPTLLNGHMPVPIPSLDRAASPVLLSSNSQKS
Summary of the method: as §1

FEV = biological target: T7, FEV (Homo sapiens, UniProt Q99581 1-238); settings: protein: recombinant; tags: N-terminal GST; dsDNA, one strand shown
T7 sequence: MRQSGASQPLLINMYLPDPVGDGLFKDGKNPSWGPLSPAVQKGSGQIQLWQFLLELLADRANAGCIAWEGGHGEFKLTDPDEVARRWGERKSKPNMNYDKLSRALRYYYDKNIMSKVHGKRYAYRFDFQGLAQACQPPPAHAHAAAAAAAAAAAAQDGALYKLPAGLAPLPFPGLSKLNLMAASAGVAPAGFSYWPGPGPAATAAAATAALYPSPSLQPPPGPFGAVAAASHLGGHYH
Summary of the method: as §1

ETV5 = ETV5 (Homo sapiens, UniProt P41161 1-510); settings: protein: recombinant; tags: N-terminal GST; dsDNA, one strand shown
Sequence of ETV5 (P41161 whole entry): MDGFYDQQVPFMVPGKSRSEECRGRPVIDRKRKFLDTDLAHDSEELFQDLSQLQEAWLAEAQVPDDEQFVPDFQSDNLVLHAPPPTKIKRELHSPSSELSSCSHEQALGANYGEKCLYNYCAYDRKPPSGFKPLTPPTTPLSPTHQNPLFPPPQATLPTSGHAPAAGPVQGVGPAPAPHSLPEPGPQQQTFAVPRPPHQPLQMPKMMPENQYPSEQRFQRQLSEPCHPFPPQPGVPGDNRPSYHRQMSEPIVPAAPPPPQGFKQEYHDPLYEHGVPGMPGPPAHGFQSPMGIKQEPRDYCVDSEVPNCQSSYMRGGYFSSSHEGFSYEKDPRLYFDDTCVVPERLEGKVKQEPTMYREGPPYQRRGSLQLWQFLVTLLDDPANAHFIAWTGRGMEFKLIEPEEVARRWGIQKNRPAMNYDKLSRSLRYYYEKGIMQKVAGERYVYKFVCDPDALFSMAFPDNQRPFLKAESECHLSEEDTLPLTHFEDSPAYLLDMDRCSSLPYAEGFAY
Summary of the method: as §1

HSF1 = HSF1 (Homo sapiens, UniProt Q00613 1-529); settings: protein: recombinant; tags: N-terminal GST; chain copies: 3; dsDNA, one strand shown
Sequence of HSF1 (Q00613 whole entry): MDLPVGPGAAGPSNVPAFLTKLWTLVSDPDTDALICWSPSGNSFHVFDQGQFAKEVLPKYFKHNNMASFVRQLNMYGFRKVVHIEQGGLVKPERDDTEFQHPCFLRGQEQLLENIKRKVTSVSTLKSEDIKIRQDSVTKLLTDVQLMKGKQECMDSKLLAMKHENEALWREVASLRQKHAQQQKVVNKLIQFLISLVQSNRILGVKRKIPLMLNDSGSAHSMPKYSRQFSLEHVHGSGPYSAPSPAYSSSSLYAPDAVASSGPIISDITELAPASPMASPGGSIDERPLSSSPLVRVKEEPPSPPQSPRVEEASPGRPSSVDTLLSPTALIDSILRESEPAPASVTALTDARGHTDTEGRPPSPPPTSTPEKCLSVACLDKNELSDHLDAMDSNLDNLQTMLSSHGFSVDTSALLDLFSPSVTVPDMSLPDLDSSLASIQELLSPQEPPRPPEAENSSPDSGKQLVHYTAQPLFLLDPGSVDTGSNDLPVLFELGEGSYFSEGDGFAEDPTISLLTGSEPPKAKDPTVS
Summary of the method: as §1

SPIC = biological target: T8, SPIC (Homo sapiens, UniProt Q8N5J4 1-248); settings: protein: recombinant; tags: N-terminal GST; dsDNA, one strand shown
T8 sequence: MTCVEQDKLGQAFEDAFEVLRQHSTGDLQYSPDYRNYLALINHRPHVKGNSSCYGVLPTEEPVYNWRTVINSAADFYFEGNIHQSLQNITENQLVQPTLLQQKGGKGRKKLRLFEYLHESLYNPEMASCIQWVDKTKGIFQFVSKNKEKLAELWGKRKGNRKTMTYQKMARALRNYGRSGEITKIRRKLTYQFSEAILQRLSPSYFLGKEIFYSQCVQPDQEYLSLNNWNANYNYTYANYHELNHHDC
Summary of the method: as §1

ELF4 = ELF4 (Homo sapiens, UniProt Q99607 1-663); settings: protein: recombinant; tags: N-terminal GST; dsDNA, one strand shown
Sequence of ELF4 (Q99607 whole entry): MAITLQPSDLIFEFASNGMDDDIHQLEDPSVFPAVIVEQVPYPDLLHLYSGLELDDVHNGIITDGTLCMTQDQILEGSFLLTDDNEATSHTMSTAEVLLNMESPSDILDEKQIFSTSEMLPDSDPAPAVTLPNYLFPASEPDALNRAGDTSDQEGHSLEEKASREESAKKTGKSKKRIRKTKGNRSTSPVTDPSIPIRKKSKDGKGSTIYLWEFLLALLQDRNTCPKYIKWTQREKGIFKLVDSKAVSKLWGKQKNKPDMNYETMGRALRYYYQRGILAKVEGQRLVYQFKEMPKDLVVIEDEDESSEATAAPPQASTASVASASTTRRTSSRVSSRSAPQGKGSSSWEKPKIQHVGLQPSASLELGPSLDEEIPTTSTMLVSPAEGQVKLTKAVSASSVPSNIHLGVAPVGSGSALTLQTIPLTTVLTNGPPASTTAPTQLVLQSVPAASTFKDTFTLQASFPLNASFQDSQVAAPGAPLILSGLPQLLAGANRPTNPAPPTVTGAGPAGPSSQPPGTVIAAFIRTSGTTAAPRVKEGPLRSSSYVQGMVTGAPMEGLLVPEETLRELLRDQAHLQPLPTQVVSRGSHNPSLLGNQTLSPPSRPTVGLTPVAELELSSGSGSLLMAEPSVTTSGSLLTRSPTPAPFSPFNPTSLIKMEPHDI
Summary of the method: as §1

ELK4 = biological target: T9, ELK4 (Homo sapiens, UniProt P28324-2 1-405); settings: protein: recombinant; tags: N-terminal GST; dsDNA, one strand shown
T9 sequence: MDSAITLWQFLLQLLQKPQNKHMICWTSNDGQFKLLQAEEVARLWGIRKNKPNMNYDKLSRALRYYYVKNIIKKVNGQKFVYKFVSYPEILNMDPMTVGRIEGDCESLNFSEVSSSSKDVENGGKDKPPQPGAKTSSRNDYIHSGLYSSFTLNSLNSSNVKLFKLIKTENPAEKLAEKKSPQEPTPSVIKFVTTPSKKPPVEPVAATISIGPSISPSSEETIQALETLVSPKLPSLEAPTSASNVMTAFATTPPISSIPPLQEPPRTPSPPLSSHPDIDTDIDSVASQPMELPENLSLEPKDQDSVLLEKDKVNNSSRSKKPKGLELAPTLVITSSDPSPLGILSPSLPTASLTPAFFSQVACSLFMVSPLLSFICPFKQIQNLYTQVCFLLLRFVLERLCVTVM
Summary of the method: as §1

ETV2 = biological target: T10, ETV2 (Homo sapiens, UniProt O00321 1-342); settings: protein: recombinant; tags: N-terminal GST; dsDNA, one strand shown
T10 sequence: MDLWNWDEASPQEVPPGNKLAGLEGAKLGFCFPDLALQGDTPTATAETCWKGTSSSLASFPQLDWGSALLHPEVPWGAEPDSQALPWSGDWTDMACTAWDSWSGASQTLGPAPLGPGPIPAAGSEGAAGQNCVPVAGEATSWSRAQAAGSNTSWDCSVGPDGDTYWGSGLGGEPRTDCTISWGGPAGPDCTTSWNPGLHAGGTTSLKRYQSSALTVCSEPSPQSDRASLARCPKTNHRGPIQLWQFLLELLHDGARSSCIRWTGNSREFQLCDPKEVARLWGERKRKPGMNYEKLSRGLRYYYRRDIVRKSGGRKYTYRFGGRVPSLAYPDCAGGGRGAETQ
Summary of the method: as §1

ELF3 = biological target: T11, ELF3 (Homo sapiens, UniProt P78545 1-371); settings: protein: recombinant; tags: N-terminal GST; dsDNA, one strand shown
T11 sequence: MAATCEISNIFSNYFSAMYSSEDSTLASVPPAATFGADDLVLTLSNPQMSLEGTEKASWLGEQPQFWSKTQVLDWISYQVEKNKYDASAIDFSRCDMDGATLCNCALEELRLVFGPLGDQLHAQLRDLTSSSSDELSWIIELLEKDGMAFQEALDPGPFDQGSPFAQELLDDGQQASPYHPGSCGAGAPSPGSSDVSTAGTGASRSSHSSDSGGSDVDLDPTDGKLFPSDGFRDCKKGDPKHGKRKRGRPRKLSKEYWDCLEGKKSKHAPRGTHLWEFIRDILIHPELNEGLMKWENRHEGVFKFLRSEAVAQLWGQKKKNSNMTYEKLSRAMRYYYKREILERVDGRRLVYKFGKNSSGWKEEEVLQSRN
Summary of the method: as §1

ETV1 = ETV1 (Homo sapiens, UniProt P50549 1-477); settings: protein: recombinant; tags: N-terminal GST; dsDNA, one strand shown
Sequence of ETV1 (P50549 whole entry): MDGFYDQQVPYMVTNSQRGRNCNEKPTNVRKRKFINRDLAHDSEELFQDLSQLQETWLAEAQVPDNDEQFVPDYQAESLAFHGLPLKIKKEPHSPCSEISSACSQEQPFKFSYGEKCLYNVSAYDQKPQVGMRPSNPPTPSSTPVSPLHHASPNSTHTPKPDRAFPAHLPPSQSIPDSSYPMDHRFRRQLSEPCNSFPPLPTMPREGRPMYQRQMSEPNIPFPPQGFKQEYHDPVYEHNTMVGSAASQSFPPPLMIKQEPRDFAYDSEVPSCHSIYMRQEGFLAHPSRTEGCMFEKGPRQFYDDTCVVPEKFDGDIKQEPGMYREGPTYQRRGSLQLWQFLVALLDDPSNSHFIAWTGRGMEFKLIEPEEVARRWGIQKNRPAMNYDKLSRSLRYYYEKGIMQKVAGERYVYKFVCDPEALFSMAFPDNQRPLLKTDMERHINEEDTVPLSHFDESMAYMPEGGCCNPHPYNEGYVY
Summary of the method: as §1

Q: What does the source list for ACTCAC?
A: binding signal (FLI1): 1.22 fold enrichment (6-mer frequency, TF over GST control); binding signal (ELK1): 1.31 fold enrichment (6-mer frequency, TF over GST control); binding signal (GABPA): 1.27 fold enrichment (6-mer frequency, TF over GST control); binding signal (ERG): 1.17 fold enrichment (6-mer frequency, TF over GST control); binding signal (ELF1): 1.18 fold enrichment (6-mer frequency, TF over GST control); binding signal (EHF): 1.24 fold enrichment (6-mer frequency, TF over GST control); binding signal (SPI1): 1.23 fold enrichment (6-mer frequency, TF over GST control); binding signal (SPIB): 1.44 fold enrichment (6-mer frequency, TF over GST control); binding signal (ELK3): 1.35 fold enrichment (6-mer frequency, TF over GST control); binding signal (FEV): 1.24 fold enrichment (6-mer frequency, TF over GST control); binding signal (ETV5): 1.18 fold enrichment (6-mer frequency, TF over GST control); binding signal (HSF1): 1.07 fold enrichment (6-mer frequency, TF over GST control); binding signal (SPIC): 1.25 fold enrichment (6-mer frequency, TF over GST control); binding signal (ELF4): 1.24 fold enrichment (6-mer frequency, TF over GST control); binding signal (ELK4): 1.18 fold enrichment (6-mer frequency, TF over GST control); binding signal (ETV2): 1.24 fold enrichment (6-mer frequency, TF over GST control); binding signal (ELF3): 1.31 fold enrichment (6-mer frequency, TF over GST control); binding signal (ETV1): 1.15 fold enrichment (6-mer frequency, TF over GST control)
